Experimental data as given in PubChem BioAssay (Tox21).
Records with an inconclusive call do not appear. Activity calls are given as the source filed them. The call rests on the fitted dose curve; in most records, active means well fitted cell-killing curve with a large enough effect in the repeat runs; inconclusive means weak or mixed curves, or effect the other way; inactive means flat fitted curve, though single readings scatter.

Assay: qHTS assay to identify small molecule agonists of the constitutive androstane receptor (CAR) signaling pathway - cell viability counter screen (AID 1224836); further: nearly all actives have a fitted effect of over 45% in size
Conditions: HepG2-CYP2B6-hCAR viability, CellTiter-Fluor, 23 h, PK11195 added to every well; series mostly up to 92.4 µM; viability change, negative = cytotoxic: at the top concentration
Excerpt: U.S. Tox21 Program National Center for Advancing Translational Sciences [NCATS] NIH Chemical Genomics Center [NCGC] U.S. Environmental Protection Agency [EPA] National Institutes of Environmental Health Sciences [NIEHS] National Toxicology Program [NTP] U.S. Food and Drug Administration [FDA] Tox21 Assay Overview: The constitutive androstane receptor (CAR) is a nuclear receptor which regulates multiple drug metabolizing enzymes (DMEs) and transporters. Activating CAR will generally increase the transcription and subsequent translation of CYP2B6 and CYP3A4. These two DMEs represent about 50% of the drug metabolizing potential in the body. […] Recently, there have also been studies performed indicating CARs role in energy metabolism and cancer therapy. Therefore, inducing CARs activity could have a potential effect on diabetes and cancer. Identifying environmental toxins and compounds which modulate CAR, through the use of the Tox21 10K compound collection, will be an important step in determining the toxicity and potential therapeutic effects these factors will have on the human body. To differentiate true CAR agonists from cytotoxic substances, the assay is multiplexed with a cell viability assay.
Tox21 Assay Protocol Summary: A double-stable (hCAR and CYP2B6-2.2kb) transfected cell line, derived from human hepatoma (HepG2) cells, was utilized for the duration of the quantitative high-throughput screens. The HepG2-CYP2B6-hCAR cells were dispensed at 2500 cells/4 uL/well in 1536-well white solid bottom plates using a Multidrop Combi. After the assay plates were incubated at 37 C/5% CO2 for 4 hrs, 23 nL of compounds at 15 concentrations (from 5-48 columns) or positive control (from 1 to 4 columns) were transferred to the assay plates using a Pintool station. One uL of PK11195 (final concentration = 0.75 uM) was added, using a Flying Reagent Dispenser, inside each well. After a 23 hr incubation period at 37 C/5% CO2, 1 uL of CellTiter-Fluor reagent was added into each well of the assay plates using a Flying Reagent Dispenser. The fluorescence intensity in the plates was then measured using a ViewLux plate reader.
On the % scale 0 is the no-effect control and ±100 the full control effect; potency means the concentration at half of the fitted maximal effect.

SMILES | viability change, negative = cytotoxic | Potency
O=C(O)C(F)(F)C(F)(F)C(F)(F)C(F)(F)C(F)(F)C(F)(F)C(F)(F)C(F)(F)C(F)(F)C(F)(F)F | 1.33% (inactive) | 
COc1cc(CC(C)N)cc2c1OCO2 (stereo not given) | 0.571% (inactive) | 
CCOP(=S)(OCC)SCn1nnc2ccccc2c1=O | -12.5% (inactive) | 
COCCOCCO | -1.29% (inactive) | 
OCCCBr | 2.09% (inactive) | 
COC1=CC(=O)O[C@@H](CCc2ccccc2)C1 | 3.26% (inactive) | 
CCCCCCCCCCOC(=O)c1ccccc1C(=O)OCCCCCCCCCC | -1.28% (inactive) | 
O=[N+]([O-])c1ccc(F)c([N+](=O)[O-])c1 |  | 34.7 µM (active)
C[C@H]1CNCCc2ccc(Cl)cc21 | 2.74% [at 42.5 µM] (inactive) | 
[O-][Cl+]O | 2.71% (inactive) | 
CCC(COC(=O)c1cc(OC)c(OC)c(OC)c1)(c1ccccc1)N(C)C (stereo not given) | -8.28% [at 42.5 µM] (inactive) | 
CCCCNP(N)(N)=S | -11.5% (inactive) | 
N#CCc1ccccc1 | -0.719% (inactive) | 
Cn1sc(Cl)cc1=O | -2.18% (inactive) | 
Oc1ccc(Cl)c(Cl)c1Cl | 1.57% (inactive) | 
COP(=S)(Oc1cc(Cl)c(Br)cc1Cl)c1ccccc1 (stereo not given) | 0.714% (inactive) | 
CN1C(=O)NC(=O)C(C)(C2=CCCCC2)C1=O (stereo not given) | -0.9% [at 42.5 µM] (inactive) | 
C=CC(=O)OCCCCO | -14.1% (inactive) | 
COc1ccc(-c2ccccc2)cc1NNC(=O)OC(C)C | -18.9% (inactive) | 
CCOC(=O)CBr | 3.59% (inactive) | 

SMILES | viability change, negative = cytotoxic | Potency
Cc1ccccc1CCl | 1.45% (inactive) | 
O=Cc1ccc2c(c1)OCO2 | 1.23% (inactive) | 
O=S(=O)(O)C(F)(F)C(F)(F)C(F)(F)C(F)(F)F | 0.532% (inactive) | 
NCCCNCCCN | -18.3% (inactive) | 
CC1(C)[C@H](C=C(Cl)Cl)[C@@H]1C(=O)O[C@@H](C#N)c1cccc(Oc2ccccc2)c1 | 4.28% (inactive) | 
CC(=O)NC1CCSC1=O (stereo not given) | -2.06% [at 42.5 µM] (inactive) | 
CC(c1ccc(O)cc1)(c1ccc(O)cc1)c1ccc(O)cc1 | -18.7% (inactive) | 
CCCCN(N=O)C(=N)N[N+](=O)[O-] | -16.6% (inactive) | 
CN1C(=O)C(O)N=C(c2ccccc2)c2cc(Cl)ccc21 (stereo not given) | 1.18% (inactive) | 
CCOP(=S)(OCC)Oc1nc(Cl)c(Cl)cc1Cl |  | inactive
O=C(Nc1ccccc1)Nc1ccnc(Cl)c1 |  | 48.6 µM (active)
C=CCN1CC[C@]23c4c5ccc(O)c4O[C@H]2C(=O)CC[C@@]3(O)[C@H]1C5 | -3.53% [at 42.5 µM] (inactive) | 
Clc1cc(Cl)c(Cl)c(Cl)c1 | 7.7% (inactive) | 
C=CCOC(C)=O | 1.36% (inactive) | 
NS(=O)(=O)C(F)(F)C(F)(F)C(F)(F)C(F)(F)C(F)(F)C(F)(F)C(F)(F)C(F)(F)F | -21.9% (inactive) | 
CNP(=O)(OC)Oc1ccc(C(C)(C)C)cc1Cl (stereo not given) | -5.42% (inactive) | 
CN(N=O)c1ccc([N+](=O)[O-])cc1 | -11.2% (inactive) | 
CC(C)(OO)c1ccccc1 | 2.76% (inactive) | 
CC(Cl)Cl | 8.86% (inactive) | 
O=C1C(Cl)C(CCl)CN1c1cccc(C(F)(F)F)c1 (stereo not given) | -2.47% (inactive) | 
